CRFR2-BP antag = CRF-BP/CRF-R2 complex antagonism. HEK293 CRF-R2/CRF-BP, CRF-induced calcium fluorescence. inhibition, % at 11.8 µM. actives 0.59% (n = 350,000). AID 588475;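 active = inhibition of the ligand-induced calcium signal above about 50% at the single tested concentration, limit read from the data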
ANO1 block = blocks the mouse calcium-activated chloride channel TMEM16A | Q8BHY3 | HEK293 TMEM16A/YFP iodide influx fluorescence, ionomycin | normalized B-score (activity score, 25-100; higher = stronger inhibition) at 10 µM | actives 1.2% (n = 310,000);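 active = ratio plate-corrected score three or more library SD toward inhibition, starting fluorescence score within five deviations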;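 note: score derived from kinetic fluorescence span divided by baseline fluorescence per well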
Target sequence (Q8BHY3 whole entry, looked up): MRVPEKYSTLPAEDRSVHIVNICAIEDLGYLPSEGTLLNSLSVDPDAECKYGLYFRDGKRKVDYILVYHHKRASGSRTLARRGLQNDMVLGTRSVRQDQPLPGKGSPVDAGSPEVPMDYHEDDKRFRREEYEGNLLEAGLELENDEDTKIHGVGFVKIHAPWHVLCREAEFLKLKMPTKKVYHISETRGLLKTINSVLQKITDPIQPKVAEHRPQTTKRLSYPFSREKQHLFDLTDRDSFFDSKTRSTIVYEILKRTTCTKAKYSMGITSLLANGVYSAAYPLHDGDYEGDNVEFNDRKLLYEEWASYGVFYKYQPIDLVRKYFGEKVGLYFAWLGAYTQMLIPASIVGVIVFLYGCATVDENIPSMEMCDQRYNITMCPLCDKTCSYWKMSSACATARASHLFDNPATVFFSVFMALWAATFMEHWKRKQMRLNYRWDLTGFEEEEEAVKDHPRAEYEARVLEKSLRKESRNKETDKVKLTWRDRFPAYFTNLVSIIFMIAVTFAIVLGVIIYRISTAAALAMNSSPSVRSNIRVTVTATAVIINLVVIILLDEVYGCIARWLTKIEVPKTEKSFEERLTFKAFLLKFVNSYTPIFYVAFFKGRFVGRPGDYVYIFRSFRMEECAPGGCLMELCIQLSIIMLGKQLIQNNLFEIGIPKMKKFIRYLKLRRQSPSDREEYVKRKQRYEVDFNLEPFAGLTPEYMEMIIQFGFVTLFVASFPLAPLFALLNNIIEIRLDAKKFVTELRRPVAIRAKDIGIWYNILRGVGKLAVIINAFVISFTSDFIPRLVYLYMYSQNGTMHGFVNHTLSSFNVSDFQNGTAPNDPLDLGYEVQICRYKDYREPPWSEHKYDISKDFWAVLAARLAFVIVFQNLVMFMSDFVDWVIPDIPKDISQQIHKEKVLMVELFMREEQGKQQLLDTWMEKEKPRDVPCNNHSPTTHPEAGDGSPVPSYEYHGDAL
NR3A LBD binder = modulators (binders) of human NR3A ligand-binding domain | NR3A LBD differential scanning fluorimetry, Tm shift; 0% = protein alone, 100% = glycine-bound protein | actives 2.5% (n = 340,000) | Tm shift relative to glycine control, % at 25 µM;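 active = melting temperature shift of at least 10% of the positive control shift, at one fixed dose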
CRFBP-R2 agonist = agonists of human CRF-binding protein/CRF-R2 receptor complex; HEK293 CRF-R2/CRF-BP, calcium dye fluorescence (FLIPR); percent of saturating CRF peptide response; activation, % at 13.2 µM; actives 0.46% (n = 350,000);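 active = activation of at least 50%, plus an integration ratio under a set limit after plate pattern correction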
MPTP inh = permeability transition pore inhibition; isolated mouse mitochondria, Ca2+ swelling absorbance, 30 min; inhibition, % at 10 µM; actives 1.4% (n = 360,000); AID 602449;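 active = inhibition of 50% or more, scaled per plate between neutral and stimulator controls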
TMEM16A act = activators or potentiators of mouse TMEM16A chloride channel. AID 623877. actives 0.3% (n = 340,000). Q8BHY3. B-score at 10 µM. HEK293 TMEM16A/YFP-H148Q/I152L, iodide quench fluorescence; active compounds read low;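 active = fluorescence-ratio B-score plate-corrected deviation score at least 3 library SD below zero, with starting fluorescence score within 5 deviations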;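 note: channel opened by trigger with iodide after compound preincubation; score built on the fluorescence ratio of max minus min over baseline; more negative score means more quench and so TMEM16A activation or potentiation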
Numbers stand for hits. This is a sample that favours compounds with a hit; in the whole collection about 5.1% have one here.

Screening O=C(OCc1cn([C@@H]2C[C@H](c3ccccc3)N(Cc3cccs3)C[C@H]2O)nn1)c1ccccc1 returned CRFR2-BP antag inactive, CRFBP-R2 agonist inactive and MPTP inh inactive.
`O=C(Nc1nc(-c2ccc(Cl)s2)cs1)c1ccccc1` gave CRFR2-BP antag inactive, ANO1 block inactive, NR3A LBD binder 15.1, CRFBP-R2 agonist inactive, MPTP inh inactive and TMEM16A act inactive.
CCOC(=O)c1ccc(S(=O)(=O)N2CCNCC2)cc1 was read as CRFR2-BP antag inactive, ANO1 block inactive, NR3A LBD binder inactive, CRFBP-R2 agonist inactive, MPTP inh inactive and TMEM16A act inactive.
Cc1ccc(-c2nc(SCC(=O)Nc3cc(S(=O)(=O)N4CCCCC4)ccc3Cl)n[nH]2)cc1 was read as CRFR2-BP antag inactive, ANO1 block inactive, NR3A LBD binder 12, CRFBP-R2 agonist inactive, MPTP inh inactive and TMEM16A act inactive.
Screening COc1cccc(NC(=O)CN(C)C(=O)c2c(-c3ccccc3)noc2C)c1 returned CRFR2-BP antag inactive, ANO1 block inactive, NR3A LBD binder inactive, CRFBP-R2 agonist inactive, MPTP inh inactive and TMEM16A act inactive.
O=c1oc2ccccc2c(Nc2cc3ccccc3cc2O)c1[N+](=O)[O-] was read as CRFR2-BP antag inactive, ANO1 block 100, NR3A LBD binder inactive, CRFBP-R2 agonist inactive, MPTP inh inactive and TMEM16A act inactive.
c1ccc(-c2cc3nccc(-c4ccccn4)n3n2)cc1 was read as CRFR2-BP antag 60, ANO1 block inactive, NR3A LBD binder inactive, CRFBP-R2 agonist inactive, MPTP inh inactive and TMEM16A act inactive.
For O=C(Nc1ccc(Cl)cc1)c1ccc(S(=O)(=O)N2CCOCC2)cc1 the results were CRFR2-BP antag inactive, ANO1 block inactive, NR3A LBD binder 14.5, CRFBP-R2 agonist inactive, MPTP inh inactive and TMEM16A act inactive.
Screening CC(=O)c1cccc(NC(=O)Cn2cnc(S(=O)(=O)N3CCOCC3)c2)c1 returned CRFR2-BP antag inactive, ANO1 block inactive, NR3A LBD binder inactive, CRFBP-R2 agonist inactive, MPTP inh inactive and TMEM16A act inactive.
For c1ccc2c(-c3nn[nH]n3)cccc2c1 the results were CRFR2-BP antag inactive, ANO1 block inactive, NR3A LBD binder 12, CRFBP-R2 agonist inactive, MPTP inh inactive and TMEM16A act inactive.
`CCCCOc1ncnc2c1[nH]c1ccc(OCC)cc12` gave CRFR2-BP antag inactive, ANO1 block inactive, NR3A LBD binder inactive, CRFBP-R2 agonist inactive, MPTP inh inactive and TMEM16A act inactive.
N#Cc1ccc(C(=O)Nc2cc(S(=O)(=O)N3CCOCC3)ccc2N2CCCC2)cc1 was read as CRFR2-BP antag inactive, NR3A LBD binder inactive, CRFBP-R2 agonist inactive, MPTP inh inactive and TMEM16A act inactive.
For O=C(Nc1cccc([N+](=O)[O-])c1)C1CC(=O)N(C2CCCCC2)C1 (stereo unspecified) the results were CRFR2-BP antag inactive, ANO1 block inactive, NR3A LBD binder 14, CRFBP-R2 agonist inactive, MPTP inh inactive and TMEM16A act inactive.
`Cn1c(=O)n(C)c2cc(S(=O)(=O)Nc3ccccc3O)ccc21` gave CRFR2-BP antag inactive, ANO1 block inactive, NR3A LBD binder inactive, CRFBP-R2 agonist inactive, MPTP inh inactive and TMEM16A act inactive.
For Oc1ccc(NC(=S)N=Nc2c(O)[nH]c3ccc(Br)cc23)cc1 the results were CRFR2-BP antag inactive, NR3A LBD binder inactive, CRFBP-R2 agonist inactive, MPTP inh inactive and TMEM16A act inactive.
CCc1ccc(CN2CCC(n3nccc3NC(=O)c3cccc(F)c3)CC2)cc1 was read as CRFR2-BP antag inactive, ANO1 block inactive, NR3A LBD binder inactive, CRFBP-R2 agonist inactive, MPTP inh inactive and TMEM16A act inactive.
For CCCCc1c(C)c2ccc(OCC(C)=O)cc2oc1=O the results were CRFR2-BP antag inactive, ANO1 block inactive, NR3A LBD binder inactive, CRFBP-R2 agonist inactive, MPTP inh inactive and TMEM16A act inactive.
Screening COc1ccc2nc(Nc3ccccc3)sc2c1 returned CRFR2-BP antag inactive, ANO1 block inactive, NR3A LBD binder 29.8, CRFBP-R2 agonist inactive, MPTP inh inactive and TMEM16A act inactive.
For CCOc1cc(/C=N/NC(=O)c2cc(C3CC3)[nH]n2)ccc1O the results were CRFR2-BP antag inactive, ANO1 block inactive, NR3A LBD binder 25.5, CRFBP-R2 agonist inactive, MPTP inh inactive and TMEM16A act inactive.
For c1ccc(CCNc2cnccn2)cc1 the results were CRFR2-BP antag inactive, ANO1 block inactive, NR3A LBD binder inactive, CRFBP-R2 agonist inactive, MPTP inh inactive and TMEM16A act -4.68.
Screening COc1ccc(N2CC(O)=C(c3nc(C)cs3)C2=N)cc1 returned CRFR2-BP antag inactive, ANO1 block inactive, NR3A LBD binder inactive, CRFBP-R2 agonist inactive, MPTP inh inactive and TMEM16A act inactive.
For O=C(NCc1ccccn1)Nc1cccc([N+](=O)[O-])c1 the results were CRFR2-BP antag inactive, ANO1 block inactive, NR3A LBD binder inactive, CRFBP-R2 agonist inactive, MPTP inh inactive and TMEM16A act inactive.
c1ccc(C(c2nnnn2Cc2cccs2)N2CCN(C3CCCC3)CC2)cc1 (stereo unspecified) was read as CRFR2-BP antag 65, ANO1 block inactive, NR3A LBD binder inactive, CRFBP-R2 agonist inactive, MPTP inh inactive and TMEM16A act inactive.
`Cc1ccc(OCC(=O)NNC(=S)NC(=O)c2ccc(Br)o2)c(C)c1` gave CRFR2-BP antag inactive, ANO1 block 25, NR3A LBD binder inactive, CRFBP-R2 agonist 51, MPTP inh inactive and TMEM16A act inactive.
For COC(=O)C1=C(N)c2ccccc2C1(C#N)c1ccccc1 (stereo unspecified) the results were CRFR2-BP antag inactive, ANO1 block inactive, NR3A LBD binder inactive, CRFBP-R2 agonist inactive, MPTP inh inactive and TMEM16A act -10.4.
COc1cc(NC(=O)c2cc(-c3cccnc3)nc3ccc(Br)cc23)cc(OC)c1 was read as CRFR2-BP antag inactive, ANO1 block inactive, NR3A LBD binder 10.1, CRFBP-R2 agonist inactive, MPTP inh inactive and TMEM16A act inactive.
